Results from the supplement of paper PMC10849652.
About 8,800 targets were measured; listed, in parts, are those with a hit and a random draw of the rest. About 0.5% of all pairs of compound and target were hits.

Tests used:
Experiment in all cases: log2 fold change, soluble protein after heating vs DMSO (PISA); higher = thermal stabilisation; K562 lysate, 10 uM; active = over 0.2 and 3.5 SD of the protein, either way, in both replicates (recomputed)
alvocidib = compound: CN1CC[C@H](c2c(O)cc(O)c3c(=O)cc(-c4ccccc4Cl)oc23)[C@H](O)C1 [alvocidib]
Method in brief: (§1)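 Values give the log-two fold change in thermal stability against solvent controls, from duplicates. Crude K562 extract at 1 mg/mL protein, made by dounce homogenisation in PBS pH 7.4 with 1 mM MgCl2, was treated with 10 μM compound for 30 min. After 3 min heating across 48°C-58°C, aliquots were pooled, adjusted to 0.5% NP-40 at 4°C and centrifuged at 21,000xg for 90 min. The supernatant was measured by TMTpro 16plex LC-MS/MS with channel sums equalised.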

Tubastatin A = compound: CN1CCc2c(c3ccccc3n2Cc2ccc(C(=O)NO)cc2)C1 [Tubastatin A]
Method in brief: as §1

[1] = compound: CNC(=O)C1=CC=CC=C1NC2=NC(=NC=C2Cl)NC3=C(C=C(C=C3)N4CCOCC4)OC
Method in brief: as §1

defactinib = compound: CNC(=O)c1ccc(Nc2ncc(C(F)(F)F)c(NCc3nccnc3N(C)S(C)(=O)=O)n2)cc1 [defactinib]
Method in brief: as §1

[2] = compound: CNc1nc(-c2ccc3c(N)n[nH]c3c2)cc(N2C[C@@H](C(=O)NC3CCCCC3)CC[C@H]2C)n1
Method in brief: as §1

encorafenib = compound: COC(=O)N[C@@H](C)CNc1nccc(-c2cn(C(C)C)nc2-c2cc(Cl)cc(NS(C)(=O)=O)c2F)n1 [encorafenib]
Method in brief: as §1

[3] = compound: COC(=O)[C@H](CCSC)NC(=O)C1=C(C=C(C=C1)NC[C@H](CS)N)C2=CC=CC=C2
Method in brief: as §1

alisertib = compound: COc1cc(Nc2ncc3c(n2)-c2ccc(Cl)cc2C(c2c(F)cccc2OC)=NC3)ccc1C(=O)O [alisertib]
Method in brief: as §1

[4] = compound: COc1cc2nc(-c3cc(F)ccc3O)nc(N[C@@H]3CNC[C@H]3C(C)(C)O)c2cc1OC
Method in brief: as §1

gefitinib = compound: COc1cc2ncnc(Nc3ccc(F)c(Cl)c3)c2cc1OCCCN1CCOCC1 [gefitinib]
Method in brief: as §1

Measured: log2 fold change

RPAP1 (UniProt Q9BWH6)
UniProt Q9BWH6, sequence (Q9BWH6 whole entry, looked up): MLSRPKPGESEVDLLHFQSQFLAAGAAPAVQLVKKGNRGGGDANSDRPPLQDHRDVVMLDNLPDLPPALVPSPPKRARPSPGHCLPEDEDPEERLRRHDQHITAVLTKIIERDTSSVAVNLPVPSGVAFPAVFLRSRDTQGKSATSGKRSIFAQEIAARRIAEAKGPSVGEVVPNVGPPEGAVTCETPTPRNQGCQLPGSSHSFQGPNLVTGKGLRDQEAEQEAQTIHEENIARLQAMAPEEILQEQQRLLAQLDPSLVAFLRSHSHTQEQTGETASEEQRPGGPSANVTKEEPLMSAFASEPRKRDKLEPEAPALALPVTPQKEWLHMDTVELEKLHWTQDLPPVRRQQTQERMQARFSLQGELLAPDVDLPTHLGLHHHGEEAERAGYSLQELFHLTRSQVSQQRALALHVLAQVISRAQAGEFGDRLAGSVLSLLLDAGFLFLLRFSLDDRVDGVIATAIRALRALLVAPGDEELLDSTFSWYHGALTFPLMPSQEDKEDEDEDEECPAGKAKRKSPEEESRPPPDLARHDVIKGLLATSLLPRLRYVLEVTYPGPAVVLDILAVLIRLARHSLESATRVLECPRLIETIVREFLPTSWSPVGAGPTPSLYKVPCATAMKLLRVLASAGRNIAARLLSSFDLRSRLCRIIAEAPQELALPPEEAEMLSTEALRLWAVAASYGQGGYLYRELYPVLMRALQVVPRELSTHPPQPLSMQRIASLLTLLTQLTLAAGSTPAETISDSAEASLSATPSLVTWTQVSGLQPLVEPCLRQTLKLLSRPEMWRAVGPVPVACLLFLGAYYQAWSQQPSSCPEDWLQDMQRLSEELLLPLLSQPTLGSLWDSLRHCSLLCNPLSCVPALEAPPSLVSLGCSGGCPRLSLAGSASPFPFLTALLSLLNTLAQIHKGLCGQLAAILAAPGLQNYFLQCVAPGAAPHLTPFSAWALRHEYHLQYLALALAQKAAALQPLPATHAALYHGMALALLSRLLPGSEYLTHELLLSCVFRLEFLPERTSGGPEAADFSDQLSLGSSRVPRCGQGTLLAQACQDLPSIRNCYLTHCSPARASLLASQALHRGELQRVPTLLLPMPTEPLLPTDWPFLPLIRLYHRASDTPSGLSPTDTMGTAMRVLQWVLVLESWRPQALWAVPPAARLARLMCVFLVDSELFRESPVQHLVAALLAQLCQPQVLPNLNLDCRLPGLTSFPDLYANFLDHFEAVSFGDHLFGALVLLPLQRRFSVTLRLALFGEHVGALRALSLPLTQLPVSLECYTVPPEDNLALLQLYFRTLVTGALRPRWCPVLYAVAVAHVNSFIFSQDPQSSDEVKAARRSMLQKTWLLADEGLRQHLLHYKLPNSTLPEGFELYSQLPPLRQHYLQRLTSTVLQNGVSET
inactive: alvocidib -0.001 | Tubastatin A -0.077 | [1] 0.016 | defactinib -0.006 | [2] 0.007 | encorafenib 0.019 | [3] -0.069 | alisertib 0.013 | [4] 0.027 | gefitinib -0.007

SBF1 isoform 4 (UniProt O95248)
inactive: alvocidib 0.005 | Tubastatin A 0.074 | [1] -0.054 | defactinib 0.022 | [2] -0.099 | encorafenib -0.004 | [3] -0.009 | alisertib 0.238 | [4] 0.008 | gefitinib 0.062

RCC1 isoform 2 (UniProt P18754)
UniProt P18754, sequence (P18754 whole entry, looked up): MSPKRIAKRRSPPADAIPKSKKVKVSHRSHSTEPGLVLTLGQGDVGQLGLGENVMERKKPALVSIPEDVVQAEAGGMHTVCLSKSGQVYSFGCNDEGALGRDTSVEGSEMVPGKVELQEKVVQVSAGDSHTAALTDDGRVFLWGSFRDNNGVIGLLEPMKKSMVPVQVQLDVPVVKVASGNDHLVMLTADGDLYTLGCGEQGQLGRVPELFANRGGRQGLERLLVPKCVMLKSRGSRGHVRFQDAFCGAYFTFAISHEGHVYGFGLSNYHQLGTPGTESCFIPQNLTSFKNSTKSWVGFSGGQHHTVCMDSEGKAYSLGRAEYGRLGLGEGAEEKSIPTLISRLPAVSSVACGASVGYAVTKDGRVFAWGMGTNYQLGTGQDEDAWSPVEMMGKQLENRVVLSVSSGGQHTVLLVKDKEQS
inactive: alvocidib 0.012 | Tubastatin A -0.168 | [1] 0.018 | defactinib 0.055 | [2] -0.007 | encorafenib 0.006 | [3] 0.151 | alisertib 0.006 | [4] -0.017 | gefitinib -0.003

RAB3IL1 (UniProt Q8TBN0)
inactive: alvocidib 0.027 | Tubastatin A -0.021 | [1] 0.022 | defactinib 0.007 | [2] 0.009 | encorafenib -0.006 | [3] -0.031 | alisertib -0.013 | [4] 0.039 | gefitinib 0.014

S100A11 (UniProt P31949)
UniProt P31949, sequence (P31949 whole entry, looked up): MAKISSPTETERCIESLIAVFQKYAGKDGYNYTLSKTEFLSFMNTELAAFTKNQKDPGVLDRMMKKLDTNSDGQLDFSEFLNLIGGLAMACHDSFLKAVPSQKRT
inactive: alvocidib 0.085 | Tubastatin A 0.075 | [1] 0.029 | defactinib 0.059 | [2] -0.011 | encorafenib -0.021 | [3] 0.007 | alisertib 0.024 | [4] -0.01 | gefitinib -0.089

RAB6D (UniProt Q53S08)
inactive: alvocidib -0.029 | Tubastatin A 0.078 | [1] 0.024 | defactinib 0.077 | [2] 0.087 | encorafenib 0.023 | [3] -0.034 | alisertib -0.149 | [4] 0.062 | gefitinib 0.027

RPL36AL (UniProt Q969Q0)
inactive: alvocidib 0.055 | Tubastatin A -0.056 | [1] 0.023 | defactinib 0.026 | encorafenib 0.03 | [3] -0.08 | alisertib -0.057 | [4] -0.029 | gefitinib -0.07
active: [2] -0.243

RHOA (UniProt P61586)
UniProt P61586, sequence (P61586 whole entry, looked up): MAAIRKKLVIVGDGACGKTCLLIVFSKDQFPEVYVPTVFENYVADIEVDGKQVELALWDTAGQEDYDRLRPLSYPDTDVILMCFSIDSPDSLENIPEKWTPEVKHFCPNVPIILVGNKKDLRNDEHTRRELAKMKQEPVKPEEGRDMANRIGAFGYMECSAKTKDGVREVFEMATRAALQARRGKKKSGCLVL
inactive: alvocidib 0.093 | Tubastatin A -0.078 | [1] 0.087 | defactinib -0.029 | [2] -0.003 | encorafenib -0.042 | [3] -0.046 | alisertib 0.072 | [4] 0.029 | gefitinib 0.078

SESN2 (UniProt P58004)
inactive: alvocidib 0.028 | Tubastatin A -0.093 | [1] -0.028 | defactinib 0.039 | [2] 0.033 | encorafenib 0.038 | [3] -0.001 | alisertib -0.026 | [4] -0.045 | gefitinib -0.034

RCAN1 (UniProt P53805)
UniProt P53805, sequence (P53805 whole entry, looked up): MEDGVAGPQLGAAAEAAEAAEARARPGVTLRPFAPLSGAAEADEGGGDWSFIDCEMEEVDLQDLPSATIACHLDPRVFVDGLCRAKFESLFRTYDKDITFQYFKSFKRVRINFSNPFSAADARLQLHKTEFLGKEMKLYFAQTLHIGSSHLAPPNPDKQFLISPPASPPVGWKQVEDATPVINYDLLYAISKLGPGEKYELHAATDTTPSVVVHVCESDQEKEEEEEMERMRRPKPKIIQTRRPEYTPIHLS
inactive: alvocidib -0.003 | Tubastatin A -0.118 | [1] 0.052 | defactinib 0.006 | [2] 0.079 | encorafenib 0.065 | [3] 0.035 | alisertib -0.02 | [4] 0.019 | gefitinib -0.038

RASA3 (UniProt Q14644)
inactive: alvocidib -0.089 | Tubastatin A -0.246 | [1] 0 | defactinib 0.052 | [2] -0.118 | encorafenib -0.005 | [3] 0.082 | alisertib -0.006 | [4] 0.032 | gefitinib -0.043

R3HCC1 (UniProt Q9Y3T6)
inactive: alvocidib -0.019 | Tubastatin A 0.023 | [1] 0.048 | defactinib 0.055 | [2] -0.018 | encorafenib -0.004 | [3] -0.04 | alisertib -0.002 | [4] 0.003 | gefitinib 0.008

RNF181 (UniProt Q9P0P0)
UniProt Q9P0P0, sequence (Q9P0P0 whole entry, looked up): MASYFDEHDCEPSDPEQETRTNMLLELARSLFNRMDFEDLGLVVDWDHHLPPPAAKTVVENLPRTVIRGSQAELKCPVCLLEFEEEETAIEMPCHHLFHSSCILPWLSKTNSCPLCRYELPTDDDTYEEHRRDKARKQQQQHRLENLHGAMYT
inactive: alvocidib 0 | Tubastatin A 0.021 | [1] 0.037 | defactinib 0.044 | [2] -0.008 | encorafenib 0.029 | [3] -0.201 | alisertib -0.011 | [4] -0.004 | gefitinib -0.083

RCOR1 (UniProt Q9UKL0)
inactive: alvocidib -0.031 | Tubastatin A -0.021 | [1] -0.017 | defactinib -0.039 | [2] 0.014 | encorafenib 0.01 | [3] 0.115 | alisertib 0.023 | [4] 0.027 | gefitinib -0.011

RBM22 (UniProt Q9NW64)
UniProt Q9NW64, sequence (Q9NW64 whole entry, looked up): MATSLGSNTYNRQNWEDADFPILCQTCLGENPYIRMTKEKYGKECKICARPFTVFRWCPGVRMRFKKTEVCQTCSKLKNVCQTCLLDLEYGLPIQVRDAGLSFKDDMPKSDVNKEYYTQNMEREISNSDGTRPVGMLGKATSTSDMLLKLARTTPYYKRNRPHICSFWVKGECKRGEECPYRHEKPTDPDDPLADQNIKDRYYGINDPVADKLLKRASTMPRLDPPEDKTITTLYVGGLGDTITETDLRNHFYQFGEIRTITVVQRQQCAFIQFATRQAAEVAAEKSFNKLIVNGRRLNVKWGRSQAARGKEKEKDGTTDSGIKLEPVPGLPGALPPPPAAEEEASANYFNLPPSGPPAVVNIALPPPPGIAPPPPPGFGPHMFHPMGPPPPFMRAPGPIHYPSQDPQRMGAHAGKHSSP
inactive: alvocidib 0.022 | Tubastatin A 0.019 | [1] 0.009 | defactinib 0.001 | [2] 0.179 | encorafenib 0.05 | [3] -0.11 | alisertib 0.002 | [4] 0.026 | gefitinib 0.031

RHOU (UniProt Q7L0Q8)
inactive: alvocidib 0.007 | Tubastatin A 0.005 | [1] -0.036 | defactinib -0.073 | [2] -0.17 | encorafenib -0.088 | [3] 0.164 | alisertib -0.014 | [4] 0.024 | gefitinib -0.017

RBM4 (UniProt Q9BWF3)
inactive: alvocidib 0.16 | Tubastatin A -0.168 | [1] 0.013 | defactinib -0.011 | [2] -0.088 | encorafenib 0.089 | [3] -0.066 | alisertib 0.037 | [4] 0.006 | gefitinib -0.004

RALA (UniProt P11233)
UniProt P11233, sequence (P11233 whole entry, looked up): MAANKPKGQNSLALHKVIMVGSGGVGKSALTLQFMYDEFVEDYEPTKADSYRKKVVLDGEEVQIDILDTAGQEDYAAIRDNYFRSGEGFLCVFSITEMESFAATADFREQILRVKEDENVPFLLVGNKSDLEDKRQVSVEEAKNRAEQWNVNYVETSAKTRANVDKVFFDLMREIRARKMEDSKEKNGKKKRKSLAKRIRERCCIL
inactive: alvocidib -0.164 | Tubastatin A 0.044 | [1] 0.016 | defactinib -0.057 | [2] 0.056 | encorafenib 0.03 | [3] -0.102 | alisertib 0.009 | [4] 0.01 | gefitinib 0.023

RPL31 (UniProt P62899)
inactive: alvocidib -0.013 | Tubastatin A 0.032 | [1] -0.042 | defactinib -0.024 | [2] 0.044 | encorafenib -0.016 | [3] 0.035 | alisertib 0.033 | [4] -0.015 | gefitinib -0.035

RBM8A (UniProt Q9Y5S9)
inactive: alvocidib 0.086 | Tubastatin A 0.024 | [1] -0.024 | defactinib 0.017 | [2] -0.256 | encorafenib 0.002 | [3] -0.069 | alisertib 0 | [4] -0.062 | gefitinib -0.024

RETSAT (UniProt Q6NUM9)
inactive: alvocidib -0.114 | Tubastatin A 0.179 | [1] -0.071 | defactinib -0.045 | [2] 0.402 | encorafenib 0.079 | [3] 0.025 | [4] -0.059

RDH14 (UniProt Q9HBH5)
inactive: alvocidib -0.001 | Tubastatin A -0.033 | [1] 0.088 | defactinib -0.044 | [2] -0.123 | encorafenib -0.028 | [3] -0.199 | alisertib 0.07 | [4] -0.043 | gefitinib -0.07

RAPGEF4 (UniProt Q8WZA2)
UniProt Q8WZA2, sequence (Q8WZA2 whole entry, looked up): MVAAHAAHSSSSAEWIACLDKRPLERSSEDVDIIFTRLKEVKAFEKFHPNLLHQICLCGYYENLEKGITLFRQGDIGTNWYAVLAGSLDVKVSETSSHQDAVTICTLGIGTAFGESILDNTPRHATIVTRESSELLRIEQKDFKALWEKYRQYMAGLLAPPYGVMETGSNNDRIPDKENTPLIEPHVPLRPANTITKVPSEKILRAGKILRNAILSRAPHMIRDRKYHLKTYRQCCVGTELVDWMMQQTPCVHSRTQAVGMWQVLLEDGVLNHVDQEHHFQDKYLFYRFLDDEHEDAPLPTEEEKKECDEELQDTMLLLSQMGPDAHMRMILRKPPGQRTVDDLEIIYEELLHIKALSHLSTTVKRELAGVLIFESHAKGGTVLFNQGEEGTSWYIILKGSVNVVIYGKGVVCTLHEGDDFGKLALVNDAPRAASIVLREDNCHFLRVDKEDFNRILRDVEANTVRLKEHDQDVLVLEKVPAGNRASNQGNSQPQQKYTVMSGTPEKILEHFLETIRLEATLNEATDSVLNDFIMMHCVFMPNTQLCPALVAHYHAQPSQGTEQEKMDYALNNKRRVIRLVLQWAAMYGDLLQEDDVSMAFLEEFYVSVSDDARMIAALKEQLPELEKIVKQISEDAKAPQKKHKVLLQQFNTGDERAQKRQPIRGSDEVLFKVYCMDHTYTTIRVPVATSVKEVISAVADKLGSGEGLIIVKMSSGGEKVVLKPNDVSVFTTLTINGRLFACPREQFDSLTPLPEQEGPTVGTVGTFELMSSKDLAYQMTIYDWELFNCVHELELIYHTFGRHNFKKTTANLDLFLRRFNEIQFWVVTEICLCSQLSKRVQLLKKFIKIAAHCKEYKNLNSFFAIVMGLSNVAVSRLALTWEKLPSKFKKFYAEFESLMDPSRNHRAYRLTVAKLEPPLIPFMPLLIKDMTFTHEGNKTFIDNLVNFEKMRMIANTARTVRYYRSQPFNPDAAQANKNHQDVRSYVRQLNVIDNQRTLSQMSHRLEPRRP
inactive: alvocidib -0.367 | Tubastatin A 0.156 | [1] 0.061 | defactinib -0.023 | [2] 0.433 | encorafenib 0.018 | [3] 0.147 | [4] 0.196

RMC1 (UniProt Q96DM3)
inactive: alvocidib -0.041 | Tubastatin A -0.019 | [1] 0.019 | defactinib 0.049 | [2] -0.019 | encorafenib 0.012 | [3] -0.023 | alisertib 0 | [4] -0.001 | gefitinib 0.005

RNF2 (UniProt Q99496)
inactive: alvocidib 0.359 | Tubastatin A -0.008 | [1] 0.067 | defactinib 0.034 | [2] 0.018 | encorafenib 0.054 | [3] -0.076 | alisertib -0.125 | gefitinib -0.038

SAMD4A (UniProt Q9UPU9)
UniProt Q9UPU9, sequence (Q9UPU9 whole entry, looked up): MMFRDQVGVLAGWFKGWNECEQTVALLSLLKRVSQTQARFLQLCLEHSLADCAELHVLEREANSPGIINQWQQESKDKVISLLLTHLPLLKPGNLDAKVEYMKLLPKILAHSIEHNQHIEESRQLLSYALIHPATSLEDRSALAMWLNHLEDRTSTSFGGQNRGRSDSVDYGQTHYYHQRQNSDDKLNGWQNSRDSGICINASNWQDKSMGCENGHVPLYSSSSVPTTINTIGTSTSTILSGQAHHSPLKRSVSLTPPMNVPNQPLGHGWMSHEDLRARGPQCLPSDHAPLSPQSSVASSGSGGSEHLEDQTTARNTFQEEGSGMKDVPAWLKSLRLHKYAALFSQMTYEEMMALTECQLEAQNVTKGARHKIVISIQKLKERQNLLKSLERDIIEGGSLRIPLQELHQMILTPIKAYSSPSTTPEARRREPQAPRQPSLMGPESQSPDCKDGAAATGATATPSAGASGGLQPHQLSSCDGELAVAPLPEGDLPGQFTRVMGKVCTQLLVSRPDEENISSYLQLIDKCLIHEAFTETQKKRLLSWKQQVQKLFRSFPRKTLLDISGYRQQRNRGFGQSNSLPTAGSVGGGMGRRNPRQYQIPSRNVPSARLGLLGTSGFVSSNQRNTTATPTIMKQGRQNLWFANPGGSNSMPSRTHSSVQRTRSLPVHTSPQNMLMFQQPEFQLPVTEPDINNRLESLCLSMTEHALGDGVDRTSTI
inactive: alvocidib 0.039 | Tubastatin A -0.428 | [1] -0.01 | defactinib 0.001 | [2] 0.04 | encorafenib 0.009 | [3] -0.032 | [4] 0.035
